Read-out in assay [1]: Urokinase-type plasminogen activator receptor (uPAR), PLAUR (gene 5329)
Put plainly: BSK_CASM3C_uPAR: BioMAP Diversity Plus: CASM3C Assay for Urokinase-type plasminogen activator receptor (uPAR) Biomarker Activity (AID 2283054).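 Further: cell-surface uPAR protein level quantified by ELISA.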 Particulars: primary human coronary artery smooth muscle cells; actives raise or lower the signal.

Read-out in assay [2]: Vascular cell adhesion molecule 1 (VCAM1), VCAM1 (gene 7412)
Briefly: BSK_CASM3C_VCAM1: BioMAP Diversity Plus: CASM3C Assay for Vascular cell adhesion molecule 1 (VCAM1) Biomarker Activity (AID 2283055).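 Further: VCAM-1 protein level quantified by ELISA on the cells.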 Particulars: primary human coronary artery smooth muscle cells; actives raise or lower the signal.

Read-out in assay [3]: Collagen III, COL3A1 (gene 1281)
Briefly: BSK_hDFCGF_CollagenIII: BioMAP Diversity Plus: hDFCGF Assay for Collagen III Biomarker Activity (AID 2283056). Particulars: primary human foreskin fibroblasts; actives raise or lower the signal. The procedure, abridged: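 Human foreskin primary fibroblasts were exposed to test chemicals for 24 h, after which collagen III was quantified by ELISA. Activity was fitted bidirectionally against DMSO as negative control and baseline.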

Assay [4] can be described thus: BSK_hDFCGF_Proliferation: Cell Proliferation Assessment in the BioMAP Diversity Plus: hDFCGF Assay (AID 2283059).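 Further: curves fitted for both rise and fall of signal versus DMSO baseline.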 Particulars: primary human foreskin fibroblasts. In a few lines:
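Primary human foreskin fibroblasts, sub-confluent; […]; 10% TCA fix, 0.1% SRB stain, A560 total protein. Gain/loss fitted bidirectionally vs DMSO control.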

Read-out in assay [5]: Macrophage colony-stimulating factor (MCSF), CSF1 (gene 1435)
Put plainly: BSK_hDFCGF_MCSF: BioMAP Diversity Plus: hDFCGF Assay for Macrophage colony-stimulating factor (MCSF) Biomarker Activity (AID 2283060). To be noted: primary human foreskin fibroblasts; actives raise or lower the signal. The procedure, abridged:
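Human foreskin primary fibroblasts were treated with test chemical for 24 h, and M-CSF was then measured by ELISA. Data were fitted bidirectionally against DMSO as the negative control and activity baseline.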

Assay [6] in a line: BSK_hDFCGF_SRB: Viability Assessment in the BioMAP Diversity Plus: hDFCGF Assay (AID 2283061).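 Further: cells exposed to compound for 24 h before the read.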 Particulars: primary human foreskin fibroblasts. In a few lines:
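Human foreskin primary fibroblasts were treated with compound and assessed 24 h after dosing. Total protein was measured by sulforhodamine B staining (0.1% SRB after 10% TCA fixation, 560 nm read) as a cytotoxicity marker, with bidirectional fitting against DMSO baseline.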

Read-out in assay [7]: TIMP metallopeptidase inhibitor 1 (TIMP1), TIMP1 (gene 7076)
Briefly: BSK_hDFCGF_TIMP1: BioMAP Diversity Plus: hDFCGF Assay for TIMP metallopeptidase inhibitor 1 (TIMP1) Biomarker Activity (AID 2283062). Particulars: primary human foreskin fibroblasts; actives raise or lower the signal. The procedure, abridged: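 Primary human foreskin fibroblasts in the hDFCGF system were dosed with compound for 24 h, then TIMP-1 was measured by ELISA. Activity was fitted bidirectionally relative to DMSO control; parallel SRB staining assessed cytotoxicity.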

Read-out in assay [8]: Monokine induced gamma interferon (MIG), CXCL9 (gene 4283)
Briefly: BSK_hDFCGF_MIG: BioMAP Diversity Plus: hDFCGF Assay for Monokine induced gamma interferon (MIG) Biomarker Activity (AID 2283063). Particulars: primary human foreskin fibroblasts; actives raise or lower the signal. In a few lines: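 ELISA read-out of MIG from primary human dermal fibroblasts 24 h post-dosing. Gain or loss of signal fitted bidirectionally, DMSO as baseline.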

Read-out in assay [9]: Matrix Metallopeptidase 1 (MMP1), MMP1 (gene 4312)
Put plainly: BSK_hDFCGF_MMP1: BioMAP Diversity Plus: hDFCGF Assay for Matrix Metallopeptidase 1 (MMP1) Biomarker Activity (AID 2283064). To be noted: primary human foreskin fibroblasts; actives raise or lower the signal. In a few lines: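 ELISA read-out of MMP1 from human foreskin fibroblasts (primary skin cells), 24 h post-dose. Gain or loss of signal was fitted bidirectionally versus DMSO negative control; cytotoxicity was checked by SRB in parallel cultures.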

Read-out in assay [10]: Vascular cell adhesion molecule 1 (VCAM1), VCAM1 (gene 7412)
Put plainly: BSK_hDFCGF_VCAM1: BioMAP Diversity Plus: hDFCGF Assay for Vascular cell adhesion molecule 1 (VCAM1) Biomarker Activity (AID 2283065).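 On AC50: VCAM-1 protein level quantified by ELISA after 24 h chemical exposure.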 To be noted: primary human foreskin fibroblasts; actives raise or lower the signal. In a few lines:
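Primary human foreskin fibroblasts (hDFCGF system) were dosed with chemical and VCAM-1 was measured by ELISA 24 h later. Bidirectional curve fitting used DMSO as negative control and activity baseline.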

Read-out in assay [11]: Plasminogen activator inhibitor-1 (PAI1), SERPINE1 (gene 5054)
Briefly: BSK_hDFCGF_PAI1: BioMAP Diversity Plus: hDFCGF Assay for Plasminogen activator inhibitor-1 (PAI1) Biomarker Activity (AID 2283066). Particulars: primary human foreskin fibroblasts; actives raise or lower the signal. In a few lines:
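PAI-1 levels in human dermal foreskin fibroblasts were quantified by ELISA 24 h after dosing, with gain or loss analysed against DMSO. Overt cytotoxicity was checked by sulforhodamine B total-protein staining in parallel cultures.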

Read-out in assay [12]: Intercellular Adhesion Molecule 1 (ICAM1), ICAM1 (gene 3383)
Put plainly: BSK_KF3CT_ICAM1: BioMAP Diversity Plus: KF3CT Assay for Intercellular Adhesion Molecule 1 (ICAM1) Biomarker Activity (AID 2283067). To be noted: primary human keratinocytes with fibroblasts; actives raise or lower the signal. In a few lines:
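Human keratinocyte plus foreskin fibroblast primary co-culture was exposed to chemical for 24 h. ICAM-1 was then quantified by ELISA, and the data were fit bidirectionally against DMSO as the negative control and baseline.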

Read-out in assay [13]: Interferon-gamma inducible Protein 10 (IP10), CXCL10 (gene 3627)
Briefly: BSK_KF3CT_IP10: BioMAP Diversity Plus: KF3CT Assay for Interferon-gamma inducible Protein 10 (IP10) Biomarker Activity (AID 2283068). Particulars: primary human keratinocytes with fibroblasts; actives raise or lower the signal. The procedure, abridged: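 In a primary skin co-culture of keratinocytes and fibroblasts, IP-10 is quantified by ELISA at 24 h after dosing. SRB staining of parallel wells monitors overt toxicity. Curves are fitted both directions against DMSO.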

Assay [14] is described as follows: BSK_KF3CT_SRB: Viability Assessment in the BioMAP Diversity Plus: KF3CT Assay (AID 2283069).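 Further: fitted for both signal gain and loss against DMSO baseline.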 To be noted: primary human keratinocytes with fibroblasts. The procedure, abridged:
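SRB read-out at 560 nm (0.1% stain, TCA-fixed cells) gauges overt cytotoxicity in a human skin keratinocyte–fibroblast co-culture 24 h post-dosing. Signal change was fitted bidirectionally relative to DMSO control.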

Read-out in assay [15]: Interleukin-1 alpha (IL1a), IL1A (gene 3552)
Briefly: BSK_KF3CT_IL1a: BioMAP Diversity Plus: KF3CT Assay for Interleukin-1 alpha (IL1a) Biomarker Activity (AID 2283070). To be noted: primary human keratinocytes with fibroblasts; actives raise or lower the signal. The procedure, abridged: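 Primary skin co-culture (keratinocytes, foreskin fibroblasts), 24 h exposure; ELISA for IL-1a; bidirectional curve fit vs DMSO.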

Read-out in assay [16]: TIMP metallopeptidase inhibitor 2 (TIMP2), TIMP2 (gene 7077)
Briefly: BSK_KF3CT_TIMP2: BioMAP Diversity Plus: KF3CT Assay for TIMP metallopeptidase inhibitor 2 (TIMP2) Biomarker Activity (AID 2283071). To be noted: primary human keratinocytes with fibroblasts; actives raise or lower the signal. The procedure, abridged:
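TIMP-2 measured by ELISA at 24 h in human keratinocyte/fibroblast primary co-cultures exposed to chemicals. Both increases and decreases were fitted against DMSO. Parallel cultures were stained with SRB for total protein as an overt-cytotoxicity check.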

Read-out in assay [17]: Transforming growth factor beta 1 (TGFb1), TGFB1 (gene 7040)
Put plainly: BSK_KF3CT_TGFb1: BioMAP Diversity Plus: KF3CT Assay for Transforming growth factor beta 1 (TGFb1) Biomarker Activity (AID 2283072). Particulars: primary human keratinocytes with fibroblasts; actives raise or lower the signal. The procedure, abridged: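 ELISA quantifies TGF-b1 at 24 h post-dose in a primary human skin co-culture of keratinocytes and fibroblasts, with gain or loss judged against DMSO. Parallel SRB total-protein staining flags overt cytotoxicity.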

Read-out in assay [18]: Epidermal growth factor receptor (EGFR), EGFR (gene 1956)
Put plainly: BSK_hDFCGF_EGFR: BioMAP Diversity Plus: hDFCGF Assay for Epidermal growth factor receptor (EGFR) Biomarker Activity (AID 2283057). Particulars: primary human foreskin fibroblasts; actives raise or lower the signal. In a few lines:
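EGFR levels by ELISA in human dermal fibroblast cultures, 24 h post-treatment, fitted bidirectionally versus DMSO. Parallel wells stained with sulforhodamine B to detect overt cytotoxicity.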

Read-out in assay [19]: Interleukin-8 (IL8), CXCL8 (gene 3576)
Put plainly: BSK_hDFCGF_IL8: BioMAP Diversity Plus: hDFCGF Assay for Interleukin-8 (IL8) Biomarker Activity (AID 2283058). To be noted: primary human foreskin fibroblasts; actives raise or lower the signal. In a few lines: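 hDFCGF human dermal fibroblasts; 24 h chemical exposure; IL-8 by ELISA; bidirectional curve fit vs DMSO baseline; gain or loss of signal scored.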

The structures appear in SMILES notation. Activity calls are given as the source filed them. How the source made its calls: active means hit-call score of the fitted dose curve at least 0.9, where 1 is the maximum; inactive means score below 0.9.

Take `Oc1ccc(-c2ccccc2)cc1`: the result in assay [1], in assay [2], in assay [3], in assay [4], in assay [5] and in [6] was inactive. Besides, the result in assay [7], in assay [8], in assay [9], in assay [10], in assay [11] and in [12] was inactive. Moreover, the result in assay [13], in assay [14], in [16] and in [17] was inactive. Also, in [15], the AC50 (as a rule, the concentration giving half of the maximal activity seen) was 11.5 µM (active).

As to `COP(=S)(OC)Oc1c(Cl)cc(C)cc1Cl`, the outcome in assay [1], in assay [2], in assay [4], in assay [5], in assay [6] and in assay [7] was inactive. For the same compound, the result in assay [8], in assay [9], in assay [11], in assay [12], in assay [13] and in [14] was inactive. Besides, the outcome in assay [15], in [16] and in assay [17] was inactive. Also, the AC50 in assay [3] was 13.2 µM (active); in [10], 20 µM (active).

With `COC[C@H](C)N(C(=O)CCl)c1c(C)csc1C`, the outcome in assay [1], in assay [2], in assay [3], in assay [4], in [5] and in assay [6] was inactive. For the same compound, the outcome in assay [7], in assay [8], in assay [9], in [10], in assay [11] and in assay [12] was inactive. The result in assay [13], in [14], in [15], in assay [16] and in [17] was inactive.

For the compound `OCc1ccco1`, the outcome in [1], in [2], in assay [3], in assay [18], in assay [5] and in assay [6] was inactive. Besides, the result in assay [7], in assay [8], in assay [9], in assay [10], in [11] and in assay [12] was inactive. For the same compound, the result in assay [13], in [14], in assay [15], in assay [16] and in [17] was inactive. Moreover, the AC50 in assay [4] was 29.6 µM (active).

As to `CN(C)N=O`, the result in assay [1], in assay [2], in [3], in [18], in [19] and in assay [4] was inactive. In addition, the result in assay [5], in assay [6], in assay [7], in assay [8], in [9] and in [10] was inactive. In addition, the result in assay [11], in assay [12], in assay [13], in assay [14], in assay [15] and in [16] was inactive. Moreover, the outcome in assay [17] was inactive.

As to `ClC1=C(Cl)[C@]2(Cl)[C@H]3[C@H]([C@H]4C=C[C@H]3C4)[C@@]1(Cl)C2(Cl)Cl`, the result in assay [1], in [2], in assay [6], in assay [7], in assay [8] and in assay [9] was inactive. Moreover, the result in assay [12], in assay [13], in [14], in assay [15] and in assay [16] was inactive. Moreover, the AC50 in assay [3] is 4.4 µM (active); in assay [4], 8.76 µM (active); in assay [5], 0.492 µM (active); in assay [10] it was 6.26 µM (active); in [11], 1.16 µM (active); in assay [17] it was 2.86 µM (active).

The values above are taken from PubChem BioAssay (EPA / NIEHS).
